High-throughput results as filed in PubChem BioAssay.
TDP1 cell noCPT – qHTS for Inhibitors of human tyrosyl-DNA phosphodiesterase 1 (TDP1): qHTS in cells in absence of CPT | DT40 Tdp1-/- hTDP1 cells, no CPT, ATP luminescence, 48 h | Potency, µM (titrated, usually from 46.2 µM), without a hit: at the highest dose activity change, negative = growth inhibition, hits mostly inhibitors | 15% of 420,000 active; also: potency is read from the fitted curve at half-maximal effect; nearly all actives have a fitted effect of over 55% in size
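Chicken DT40 Tdp1-/- cells stably complemented with human TDP1 were seeded at 400 cells/well with DMSO in place of 20 nM camptothecin. After compound pinning, cells grew at least 48 hr at 37 °C; viability read by CellTiter-Glo luminescence.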
HT1080NT lethal – kills 2HG-producing HT-1080-NT fibrosarcoma cells; HT-1080-NT fibrosarcoma viability, CellTiter-Glo ATP luminescence, 48 h; AID 686970; Potency, µM (highest dose often 46.1 µM), inactives show at the highest dose activity, negative = less viability, usual class: cytotoxic; 1.6% of 360,000 active;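 also: NT is the 2HG producing partner of a matched IDH1 knockdown line; potency is read from the fitted curve at half-maximal effect; 0% = DMSO-treated cells and -100% = media-only wells without cells; nearly all actives have a fitted effect of over 55% in size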
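750 cells/well, RPMI + 5% FBS; 2 h settle, compound pin-transfer, 48 h at 37 degrees C. CellTiter-Glo 10 min RT, luminescence. Normalized to DMSO and media-only wells.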
HT1080 IDH1KD tx – toxicity to HT-1080 IDH1 knockdown cells (counter line); Potency, µM (doses to about 46.1 µM), without a hit: at the highest dose activity, negative = toxicity, most hits filed as cytotoxic; HT-1080 IDH1 knockdown viability, ATP luminescence, 48 h; 2% of 360,000 active;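 also: potency is read from the fitted curve at half-maximal effect; 0% = DMSO wells and -100% = cell-free medium wells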
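IDH1KD HT-1080 cells, 750/well, RPMI + 5% FBS; compound pinned after 2 h settling; 48 h, 37 °C; CellTiter-Glo luminescence; % activity normalised to DMSO and no-cell wells; curves fitted, classed by r2 and efficacy.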
IL-1B inflam inh – inflammasome signaling inhibition, IL-1 beta readout; THP-1 LPS/ATP IL-1B secretion, AlphaLISA, 16 h; active compounds read low; activity change, % at 57.5 µM; 4.7% of 360,000 active; in the data active = activity change below about -50%; inconclusive = mostly about -30% to -49%
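THP-1 cells pretreated 1 hr with compounds (up to 57.5 uM final), then stimulated with LPS (250 ng/mL final) plus ATP (1.25 mM final); secreted IL-1B measured by AlphaLISA after 16 hr, decreased signal indicating inhibition.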
ELG1 repair inh – blocks ELG1-dependent DNA repair in HEK293T cells. HEK293T ELG1-luciferase reporter, luminescence, 16 h; DNA damage induced by 5-fluorouridine. Potency, µM (titrated, usually from 46.1 µM), inactives show at the top dose activity change, negative = inhibition, actives largely listed as inhibitors. 2.3% of 330,000 active. AID 504467; also: potency is read from the fitted curve at half-maximal effect; nearly all actives have a fitted effect of over 55% in size
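Step one: seed 2,000 cells per well. Step two: pin-transfer compound or DMSO alongside 5-fluorouridine. Step three: incubate 16 hr, 37 °C, 5% CO2. Step four: add ONE-Glo, wait 30 min, read luminescence.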
TDP1 cell CPT – DT40-hTDP1 cell growth loss with CPT | Potency, µM (series often up to 46.2 µM), for inactives: top-dose activity change, negative = growth inhibition, most hits filed as inhibitors | AID 686979 | chicken DT40 Tdp1-/-;hTDP1 cells + 20 nM CPT, ATP luminescence, 48 h | 12% of 420,000 active; also: potency is read from the fitted curve at half-maximal effect; nearly all actives have a fitted effect of over 55% in size
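Chicken DT40 Tdp1-/- cells stably complemented with human TDP1 were seeded at 400 cells/well in medium containing 20 nM camptothecin, exposed to pin-transferred compounds, and grown at 37 °C for at least 48 hr. Viability was read as ATP luminescence.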
* = called active by the depositor; [ ] = remark or other dose. Sampled rows, rich in hits. Any-hit rate of the full collection: about 19%. Unless noted, calls follow the shape of the dose curve; as a rule, active = well fitted curve in the direction sought with a large enough effect; inconclusive = small, poorly fitted or top-dose-only effect, or another doubt; inactive = no such curve, though single readings can be large; an effect the other way counts as inactive or inconclusive. Unless noted, % is scaled to controls: 0 for no effect and ±100 for the full control effect.

What do the screens show for `COC(=O)CCC(C)C1CCC2C3CCC4CC(O)CCC4(C)C3=CC(=O)C12C` (stereo not drawn)?
TDP1 cell noCPT: inconclusive; HT1080NT lethal: 19%; HT1080 IDH1KD tx: -2%; IL-1B inflam inh: -53*; TDP1 cell CPT: inconclusive

Results for COc1ccc(Cl)cc1NC(=O)NCC1CCN(C(=O)OC(C)(C)C)CC1 ?
TDP1 cell noCPT: -15%; HT1080NT lethal: -18%; HT1080 IDH1KD tx: -31%; IL-1B inflam inh: -55*; ELG1 repair inh: -17%; TDP1 cell CPT: -7%

Results for NC(=O)Nc1cc(Cl)ccc1Cl ?
TDP1 cell noCPT: 0%; HT1080NT lethal: 13%; HT1080 IDH1KD tx: 8%; IL-1B inflam inh: 14; ELG1 repair inh: 0%; TDP1 cell CPT: 2%

What do the screens show for `Cc1ccc([N+](=O)[O-])cc1-c1[nH]c(-c2ccc(O)c(O)c2)nc1-c1ccccc1`?
TDP1 cell noCPT: 16µM*; HT1080NT lethal: -9%; HT1080 IDH1KD tx: -25%; IL-1B inflam inh: 3; ELG1 repair inh: inconclusive; TDP1 cell CPT: 16µM*

How did O=C(c1cc(COc2cccc3cnccc23)on1)N1CCCC(CCCO)C1 (stereo not drawn) do in these assays?
TDP1 cell noCPT: 0.65µM*; HT1080NT lethal: inconclusive; HT1080 IDH1KD tx: inconclusive; IL-1B inflam inh: inconclusive; ELG1 repair inh: -8%; TDP1 cell CPT: 1.2µM*

How did C[C@@H]1CN([C@H](C)CO)C(=O)CCCn2nncc2CO[C@@H]1CN(C)C(=O)c1ccc(N2CCN(C)CC2)cc1 do in these assays?
TDP1 cell noCPT: -8%; HT1080NT lethal: -9%; HT1080 IDH1KD tx: 3%; IL-1B inflam inh: 0; TDP1 cell CPT: -16%

Results for Fc1ccc(F)c(NC(=S)NCCc2ccccc2)c1 ?
TDP1 cell noCPT: 16µM*; HT1080NT lethal: inconclusive; HT1080 IDH1KD tx: -18%; IL-1B inflam inh: -66*; ELG1 repair inh: -4%; TDP1 cell CPT: 16µM*

What do the screens show for `COC(=O)[C@H](CCSC)NC(=O)c1cc2c(cn1)[nH]c1ccccc12`?
TDP1 cell noCPT: 7.3µM*; HT1080NT lethal: 6%; HT1080 IDH1KD tx: 16%; IL-1B inflam inh: -80*; ELG1 repair inh: -1%; TDP1 cell CPT: 10µM*

How did Cc1cc(OCC(=O)NCCc2c[nH]c3ccccc23)c2c(C)cc(=O)oc2c1 do in these assays?
TDP1 cell noCPT: inconclusive; HT1080NT lethal: 8%; HT1080 IDH1KD tx: 1%; IL-1B inflam inh: -90*; ELG1 repair inh: inconclusive; TDP1 cell CPT: inconclusive

What do the screens show for `COc1cccc(C(C)(O)c2nc(-c3cnc4ccccc4c3)cs2)c1` (stereo not drawn)?
TDP1 cell noCPT: 18µM*; HT1080NT lethal: -20%; HT1080 IDH1KD tx: inconclusive; IL-1B inflam inh: 23; TDP1 cell CPT: 16µM*

How did CC(=O)c1ccc(N2CCN(C(=O)C3CCN(S(=O)(=O)c4cn(C)cn4)CC3)CC2)cc1 do in these assays?
TDP1 cell noCPT: -9%; TDP1 cell CPT: -12%

What do the screens show for `O=C(Nc1ccc(F)c(F)c1)c1cnn2c1NC(=C1CC1)C=C2C(F)(F)F`?
TDP1 cell noCPT: -15%; TDP1 cell CPT: -15%

Results for COC(=O)c1ccccc1NC1=C/C(=N\S(=O)(=O)c2cccs2)c2ccccc2C1=O ?
TDP1 cell noCPT: 5.8µM*; HT1080NT lethal: 21µM*; HT1080 IDH1KD tx: 6.3µM*; IL-1B inflam inh: -92*; ELG1 repair inh: 5.2µM*; TDP1 cell CPT: 3.3µM*

How did Cc1ccccc1NC(=O)c1sc2nc(-c3cc4ccccc4oc3=O)[nH]c(=O)c2c1C do in these assays?
TDP1 cell noCPT: inconclusive; TDP1 cell CPT: 8.2µM*

How did O=C(NCCCN1CCCC1=O)c1ccc2c(=O)n(Cc3ccco3)c(=S)[nH]c2c1 do in these assays?
TDP1 cell noCPT: inconclusive; HT1080NT lethal: 1%; HT1080 IDH1KD tx: 0%; IL-1B inflam inh: 7; ELG1 repair inh: -24%; TDP1 cell CPT: 16µM*

Results for C=C[C@@H]1c2c(F)cccc2N(S(=O)(=O)c2ccc(C)cc2)[C@H](c2ccc(OC(C)=O)cc2)C1(C#N)C#N ?
TDP1 cell noCPT: 21µM*; HT1080NT lethal: inconclusive; HT1080 IDH1KD tx: inconclusive; IL-1B inflam inh: -7; ELG1 repair inh: inconclusive; TDP1 cell CPT: inconclusive

What do the screens show for `CN(C)C(=O)c1ccc(-c2cncnc2NCc2cccnc2)cc1`?
TDP1 cell noCPT: -7%; TDP1 cell CPT: -5%

What do the screens show for `O=C(Cn1cnc2ccccc2c1=O)N1CCN(Cc2ccccc2)CC1`?
TDP1 cell noCPT: inconclusive; HT1080NT lethal: -1%; HT1080 IDH1KD tx: -2%; IL-1B inflam inh: -14; ELG1 repair inh: -3%; TDP1 cell CPT: -15%

Results for COc1ccc(N2CCN(C(=O)CCNS(=O)(=O)c3ccc4c(c3)CCN4C(=O)C3CC3)CC2)cc1 ?
TDP1 cell noCPT: 18µM*; TDP1 cell CPT: 13µM*

How did CC1CN(CC(=O)NCC2(N3CCOCC3)CCCC2)Cc2cc(Cl)ccc2O1 (stereo not drawn) do in these assays?
TDP1 cell noCPT: inconclusive; TDP1 cell CPT: 5%[9.04 µM]

What do the screens show for `CCOc1ccc(NC(=O)C2CCN(c3nc4ccccc4[nH]3)CC2)cc1`?
TDP1 cell noCPT: 23µM*; TDP1 cell CPT: inconclusive

What do the screens show for `N#Cc1cccc(C(=O)Nc2cc(S(=O)(=O)N3CCOCC3)ccc2N2CCCC2)c1`?
TDP1 cell noCPT: -6%; HT1080NT lethal: -3%; HT1080 IDH1KD tx: 2%; IL-1B inflam inh: -21; ELG1 repair inh: inconclusive; TDP1 cell CPT: 18%

How did CCCCOC(=O)c1ccc(Nc2nc3ccc(C)cc3n3cnnc23)cc1 do in these assays?
TDP1 cell noCPT: -22%; TDP1 cell CPT: -1%

Results for OCCCNc1nc(-c2ccc(Br)cc2)nnc1-c1ccc(Cl)cc1 ?
TDP1 cell noCPT: inconclusive; HT1080NT lethal: -16%; HT1080 IDH1KD tx: inconclusive; IL-1B inflam inh: -57*; ELG1 repair inh: -5%; TDP1 cell CPT: 23µM*

Results for CC(=O)Nc1ccc(NC(=O)CSc2ccc(-c3sc(C)nc3C)nn2)cc1 ?
TDP1 cell noCPT: inconclusive; HT1080NT lethal: 0%; HT1080 IDH1KD tx: 15%; IL-1B inflam inh: inactive; ELG1 repair inh: -3%; TDP1 cell CPT: -22%
